USP7 inh: human USP7 deubiquitinase inhibition; Q93009; purified USP7, Ub-rhodamine cleavage fluorescence; 47,000 compounds, 0.3% hits; AID 1645854; inhibition, % at 20 µM
Target sequence (Q93009 whole entry, looked up): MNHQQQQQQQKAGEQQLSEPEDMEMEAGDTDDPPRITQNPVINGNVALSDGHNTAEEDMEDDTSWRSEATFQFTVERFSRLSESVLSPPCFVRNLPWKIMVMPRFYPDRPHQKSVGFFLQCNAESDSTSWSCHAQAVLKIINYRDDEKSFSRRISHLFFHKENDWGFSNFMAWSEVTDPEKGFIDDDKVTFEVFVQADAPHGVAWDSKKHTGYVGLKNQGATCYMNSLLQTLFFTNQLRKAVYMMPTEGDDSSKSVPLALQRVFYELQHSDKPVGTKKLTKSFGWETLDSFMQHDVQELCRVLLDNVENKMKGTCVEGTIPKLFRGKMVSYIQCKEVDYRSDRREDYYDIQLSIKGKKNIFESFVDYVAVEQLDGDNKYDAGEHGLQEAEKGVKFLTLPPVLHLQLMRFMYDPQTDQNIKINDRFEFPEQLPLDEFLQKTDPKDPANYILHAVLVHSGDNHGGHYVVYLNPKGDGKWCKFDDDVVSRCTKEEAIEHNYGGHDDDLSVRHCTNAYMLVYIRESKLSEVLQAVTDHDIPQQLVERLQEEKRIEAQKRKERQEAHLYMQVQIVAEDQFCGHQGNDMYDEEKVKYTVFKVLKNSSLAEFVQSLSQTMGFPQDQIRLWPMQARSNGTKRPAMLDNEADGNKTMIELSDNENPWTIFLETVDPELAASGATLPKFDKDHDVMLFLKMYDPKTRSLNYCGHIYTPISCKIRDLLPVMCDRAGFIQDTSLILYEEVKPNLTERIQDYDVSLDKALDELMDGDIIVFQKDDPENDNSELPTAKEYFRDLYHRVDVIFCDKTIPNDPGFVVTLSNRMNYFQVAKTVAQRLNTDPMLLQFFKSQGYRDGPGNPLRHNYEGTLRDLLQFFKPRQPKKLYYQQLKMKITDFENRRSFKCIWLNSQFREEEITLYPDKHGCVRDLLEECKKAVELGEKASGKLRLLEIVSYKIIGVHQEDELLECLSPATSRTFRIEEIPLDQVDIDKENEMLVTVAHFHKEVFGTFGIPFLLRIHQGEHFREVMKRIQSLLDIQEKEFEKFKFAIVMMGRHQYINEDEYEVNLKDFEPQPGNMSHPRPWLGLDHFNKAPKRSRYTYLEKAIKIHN
USP10 inh: blocks human USP10 ubiquitin-rhodamine cleavage. Q14694. purified USP10, Ub-rhodamine fluorescence, 60 min. inhibition, % at 20 µM. 47,000 compounds, 1.1% hits
OTUD3 block: blocks human OTUD3 ubiquitin-rhodamine cleavage; AID 1645858; Q5T2D3; inhibition, % at 25 µM; purified OTUD3, Ub-rhodamine fluorescence, 2 h; 47,000 compounds, 0.7% hits
USP28 block: blocks human USP28 ubiquitin-rhodamine cleavage. Q96RU2. purified USP28, Ub-rhodamine cleavage fluorescence, 30 min. inhibition, % at 25 µM. 47,000 compounds, 3% hits
UCHL1 inh: inhibitors of human UCHL1 deubiquitinase; P09936; purified UCHL1, Ub-rhodamine cleavage fluorescence; inhibition, % at 20 µM; 47,000 compounds, 0.2% hits; AID 1645859
* = called active by the depositor; / = no result shown. An excerpt weighted towards active compounds, which were near 4.2% of everything screened. No stated cut-off is given here; in the data, active means inhibition above about 30%; inactive means the rest.

SMILES	USP7 inh	USP10 inh	OTUD3 block	USP28 block	UCHL1 inh
O=C(Nc1ccc2c(c1)OCO2)c1ccc(CN2CCc3ccccc3C2)cc1	5.0	0.0	0.3	30.5*	1.8
NC(=O)c1cccc(NS(=O)(=O)c2ccccc2)c1	2.0	2.0	-0.3	-14.6	-3.1
Cn1c(CCNC(=O)c2[nH]nc3c2CCc2ccccc2-3)nc2ccccc21	-1.2	17.9	-7.2	52.2*	-2.3
Cc1cccc(C(=O)Nc2nc3c(s2)CCC3)c1	-1.9	-12.5	14.5	38.1*	-0.9
O=C(COc1ccccc1)Nc1cnc(-c2ccc(Cl)cc2)nc1	-0.7	2.5	-8.2	-2.8	0.3
CCc1ccc(NC(=O)C(C)OC(=O)c2cc3ccccc3cc2O)cc1 (stereo not given)	6.4	6.9	-13.2	-12.7	-3.8
COc1ccc(-c2ccc3cc(C(=O)O)ccc3c2)cc1C12CC3CC(CC(C3)C1)C2	-13.5	80.2*	6.4	10.0	5.2
Cc1n[nH]c(C)c1CNC(=O)c1nnn(-c2ccccc2F)c1-c1ccccn1	-6.6	-10.3	-50.6	-46.5	-14.3
CS(=O)(=O)N1CCN(c2ccc(NC(=O)COc3ccccc3)cc2)CC1	4.2	5.9	-8.1	-8.8	-2.8
CC(C)c1ccc(NC(=O)C2CCN(S(=O)(=O)c3cccc4cnccc34)CC2)cc1	5.8	1.6	-9.9	45.5*	3.9
CC(C)(C)C(=O)C1C2C(=O)N(Cc3ccccc3)C(=O)C2C2c3ccccc3C=CN12 (stereo not given)	-9.3	-6.0	-20.1	-12.4	0.6
CCCCCCCC/C=C\CCCCCCCC(=O)O	5.1	12.7	-2.1	2.4	0.7
Cc1cccc(COC(=O)C2CCN(C3=NS(=O)(=O)c4ccccc43)CC2)c1	4.1	2.0	15.7	13.6	3.7
COc1ccc(C(=O)Nc2cc(-c3ccccc3)nn2C2CCS(=O)(=O)C2)cc1 (stereo not given)	4.4	-1.3	5.4	16.0	5.6
Cc1cccc(C(=O)Nc2cc3c4c(c2)CC(=O)N4CCC3)c1	0.1	-2.1	-14.9	36.9*	0.7
Cc1nn(-c2ccc(Br)cc2)cc1-c1noc(C(=O)N2CCCCCC2)n1	-62.4	9.2	-0.1	-0.1	0.9
CCn1nc(C)c(CNC(=O)c2[nH]c3ccc(C)cc3c2NC(=O)c2cccc(C)c2)c1C	15.8	-2.4	71.0*	24.1	7.3
O=C(NC1CCCC1)C(c1ccc(Cl)cc1)N(Cc1ccccc1F)C(=O)c1ccco1 (stereo not given)	5.6	0.6	17.1	2.1	2.2
COc1ccc(CNC(=O)[C@H](C)N2C(=O)N3CCc4c([nH]c5ccc(OC)cc45)[C@@]3(C)C2=O)cc1	3.4	15.4	-7.4	32.7*	2.3
CC(NC(=O)c1ccc(-c2nnc(-c3ccccc3)o2)cc1)c1ccc(S(C)(=O)=O)cc1 (stereo not given)	8.7	4.5	35.7*	22.5	5.8
COc1ccc(-n2nnc(C(=O)Nc3nc(C)c(C)s3)n2)cc1	7.3	-9.8	12.4	42.0*	-1.7
O=C(c1cccs1)N1CCN(c2ccc(Nc3ccncc3)nn2)CC1	-6.2	-3.5	-3.8	-7.1	-5.1
O=C(CCCn1c(=O)c2sccc2n(CC(=O)NCCC2=CCCCC2)c1=O)NCc1ccc2c(c1)OCO2	-1.2	14.9	28.5	32.2*	-2.5
O=C(NCc1ccc(F)cc1)C1CCN(S(=O)(=O)c2ccccc2)CC1	-0.9	0.0	0.0	-0.7	0.0
Cc1nc(SCC(=O)Nc2ccc(S(N)(=O)=O)cc2)c2cnn(-c3ccccc3)c2n1	2.9	41.4*	-30.3	-34.0	4.1
SMILES	USP7 inh	USP10 inh	OTUD3 block	USP28 block	UCHL1 inh
Cc1ccc(NC(=O)c2ccc3c(c2)N(S(C)(=O)=O)CC3)cc1	2.3	10.3	0.0	49.5*	1.3
CCOc1ccc(NS(=O)(=O)c2c[nH]c3ccc([N+](=O)[O-])cc23)cc1	4.7	7.7	8.7	15.1	3.1
Fc1ccc(NCc2nc3ccccc3n2Cc2ccccc2)cc1	-166.1	8.8	17.8	33.4*	7.9
CCCc1cc(=O)[nH]c(N2CCN(c3ccccc3OC)CC2)n1	-1.5	3.6	9.4	10.2	0.9
Cc1ccccc1NC(=O)c1nc(-c2cn(Cc3ccc(F)cc3)nn2)no1	-0.3	35.3*	13.9	12.0	8.8
O=C(CCCCCn1c(=O)[nH]c2ccccc2c1=O)NCCc1ccc(Cl)cc1	1.1	1.0	8.1	7.7	-1.1
Cc1nc(-c2ccccc2)n(Cc2ccc(F)cc2)c(=O)c1CCO	-166.7	10.3	-6.4	32.6*	12.8
CC(C)Oc1ccc(C(=O)CN2C(=O)COc3ccccc3C2=O)cc1Cl	12.3	6.4	14.5	26.9	6.0
Cc1c(O)c(O)c(O)c(C=O)c1C=O	-85.0	-12.8	15.4	68.3*	-4.9
CCN(CC)c1ncc2c(n1)CCC(C(=O)N1CCCC1)C2 (stereo not given)	-1.3	-0.5	8.7	45.0*	0.7
Cc1ccc(NC(=O)C2CCC(CNS(=O)(=O)c3ccc4c(c3)C(C)(C)C(=O)N4C)CC2)cc1C (stereo not given)	7.1	0.1	-15.1	13.1	4.6
COc1cccc(NC(=O)Cn2cnc3c(cnn3C(C)(C)C)c2=O)c1	-21.2	-3.1	-6.0	30.2*	-1.1
O=C(NCc1cccc(Cl)c1)c1ccc(-c2nnc(-c3ccccc3)o2)cc1	14.3	26.1	4.2	3.2	2.5
Cc1nc(SCC(=O)Nc2ccc(Cl)c(Cl)c2)c2oc3ccccc3c2n1	5.7	4.0	6.0	2.9	4.0
CCCCCCCc1cc(OC(=O)c2c(CCCCCCC)cc(O)cc2O[C@@H]2O[C@H](CO)[C@H](O)[C@H](O)[C@H]2O)cc(O)c1C(=O)O	100.1*	100.3*	100.4*	100.5*	68.8*
CCc1nc(N2CCCC2=O)sc1C(=O)Nc1cccc(C)c1	-2.0	0.0	-5.2	48.8*	-1.2
O=C(NCc1ccccc1Cl)c1ccc2cn[nH]c2c1	-0.2	-0.8	2.1	55.5*	-1.3
Cn1nc(-c2ccccc2)c(COC(=O)c2ccc([N+](=O)[O-])cc2)c1Cl	6.3	7.8	18.1	-3.2	7.4
CN(C)c1nc(NCc2ccccc2)nc(Oc2ccc(=O)[nH]n2)n1	-1.4	-1.2	9.5	32.7*	0.4
Cc1ccc(NC(=O)Cn2c(Nc3cccc(C)c3)nc(C)cc2=O)cc1	-4.8	1.2	18.2	16.4	-3.3
Cc1ccc(Cc2nc(-c3ccc(=O)[nH]c3)no2)cc1	-16.9	1.0	5.3	91.2*	1.2
CC1=C(C(=O)Nc2c(C)cc(C)cc2C)C2(CCC(C)CC2)OC1=O (stereo not given)	-6.0	-0.7	-4.1	-8.3	-2.2
O=C(Nc1ccc2c(c1)OCCO2)C1=CCN(Cc2ccccc2F)CC1	0.0	2.4	4.1	39.7*	1.0
CCn1c(COc2ccc3c(c2)OCO3)nnc1SCc1ccc([N+](=O)[O-])cc1	-38.2	0.9	8.5	16.2	1.6
Cc1cccc(C)c1NC(=O)CCc1nc(CSc2nc3ccccc3o2)no1	-9.5	3.0	20.3	27.5	-0.2

High-throughput results from PubChem BioAssay.
